According to PubChem BioAssay AID2283234 (EPA ToxCast):
Inconclusive results are not listed. Calls of active or inactive are those of the source. Rule for the calls: active = hit-call score of the fitted dose curve at least 0.9, where 1 is the maximum; inconclusive = response in the unintended direction; inactive = score below 0.9.

target: human Dual Specificity Styrosine-Phosphorylation-Regulated Kinase 1A (DYRK1a), DYRK1A (gene 1859) (UniProt Q13627); test: NVS_ENZ_hDYRK1a: NovaScreen (NVS) Enzymatic Assay for human Dual Specificity Styrosine-Phosphorylation-Regulated Kinase 1A (DYRK1a)
Experimental: NVS_ENZ_hDYRK1a is a biochemical, single-readout assay that uses extracted gene-proteins in a cell-free assay. Measurements were taken 1 hour after chemical dosing in a 96-well plate.NVS_ENZ_hDYRK1a is one of one assay component(s) measured or calculated from the NVS_ENZ_hDYRK1a assay. It is designed to make measurements of enzyme activity, a form of enzyme reporter, as detected with fluorescence intensity signals by Fluorescence and electrophoretic mobility shift technology.Data from the assay component NVS_ENZ_hDYRK1a was analyzed into 1 assay endpoint. This assay endpoint, NVS_ENZ_hDYRK1a, was analyzed in the positive analysis fitting direction relative to DMSO as the negative control and baseline of activity. Using a type of enzyme reporter, loss-of-signal activity can be used to understand changes in the enzymatic activity as they relate to the gene DYRK1A. Furthermore, this assay endpoint can be referred to as a primary readout, because this assay has produced multiple assay endpoints where this one serves a enzymatic activity function. To generalize the intended target to other relatable targets, this assay endpoint is annotated to the kinase intended target family, where the subfamily is dual-specific kinase.
Binding assays used specific radioligands (tritiated, iodinated) with non-radioactive competitive displacement ligands in agonist or antagonist protocols (as indicated) and various reference compounds and inhibitors to titrate specific binding to receptors and transporters. Most enzyme assays (CYPs, kinases, phosphatases, proteases, HDACs) used recombinant protein and specific substrates (fluorescence mostly, some colorimetric and radioactive) and inhibitors, followed by a biochemical separation of substrate and product. All assays for the biochemical HTS were initially run in duplicate at a single concentration (10 uM for CYP450 assays and 25 uM for all others). […] Each assay was run with positive and negative controls, and concurrent controls on every plate. The follow-up (secondary) screen tested active chemical-pairs in concentration series, as well as a few additional assays not tested in the primary screen, some selected negative inactives, and several cases re-run in the concentration series for confirmatory purposes.

Row | SMILES | outcome | AC50
1 | N#Cc1c(Cl)c(Cl)c(Cl)c(C#N)c1Cl | inactive | –
2 | CCCCOC(=O)c1ccccc1C(=O)OCCCC | inactive | –
3 | CNC(=O)ON=C(SC)C(=O)N(C)C | inactive | –
4 | O=C(Nc1ccccc1)Nc1ccnc(Cl)c1 | – | 25 µM (active)
5 | O=C(Nc1ccccc1)Nc1cnns1 | inactive | –
6 | CN(C)[C@@H]1C(=O)C(C(N)=O)=C(O)[C@@]2(O)C(=O)C3=C(O)c4c(O)cccc4[C@@](C)(O)[C@H]3[C@H](O)[C@@H]12 | – | 16.7 µM (active)
7 | COc1cc(OC)nc(NC(=O)NS(=O)(=O)c2cc(NC=O)ccc2C(=O)N(C)C)n1 | inactive | –
8 | O=C(O)c1nc(Cl)ccc1Cl | inactive | –
9 | COP(N)(=O)SC (stereo not drawn) | inactive | –
10 | Nc1c(Cl)cc([N+](=O)[O-])cc1Cl | – | 14.7 µM (active)
11 | N#Cc1c[nH]cc1-c1cccc2c1OC(F)(F)O2 | inactive | –
12 | CC1=NNC(=O)N(/N=C/c2cccnc2)C1 | – | 13.5 µM (active)
13 | CCN(CC)C(=O)SCc1ccc(Cl)cc1 | inactive | –
